Experimental data: PubChem BioAssay
A number with no mark means an inactive call. No rule for the calls is given here.

Biological target: Pantothenate synthetase (Mycobacterium tuberculosis (strain ATCC 25618 / H37Rv)) (UniProt P9WIL5)
Assay: Recombinant Mtb pantothenate synthetase (PanC) inhibitors, coupled enzyme, confirmatory (AID 375);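 also: 0% = full reaction with vehicle and 100% = no enzyme background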
Conditions: coupled enzyme assay; at 10 µM, active compounds read high

Sequence of Pantothenate synthetase (Mycobacterium tuberculosis (strain ATCC 25618 / H37Rv)) (P9WIL5 whole entry, looked up): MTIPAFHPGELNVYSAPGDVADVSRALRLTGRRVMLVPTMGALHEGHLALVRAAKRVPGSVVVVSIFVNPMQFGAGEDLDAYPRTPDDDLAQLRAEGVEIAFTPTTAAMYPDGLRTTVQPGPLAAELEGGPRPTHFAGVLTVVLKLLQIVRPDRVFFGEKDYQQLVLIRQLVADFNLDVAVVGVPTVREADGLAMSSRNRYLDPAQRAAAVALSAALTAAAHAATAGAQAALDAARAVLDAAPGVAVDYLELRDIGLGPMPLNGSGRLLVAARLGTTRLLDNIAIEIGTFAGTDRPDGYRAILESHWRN

Q: How did the inhibition turn out when `CN1CCN(C2=Nc3ccccc3Oc3ccc(Cl)cc32)CC1` was run?
A: 4%

Q: For `COc1cc2c(cc1OC)-c1cc(OCc3cccnc3)nc(=O)n1CC2`, which inhibition is on record?
A: 12%

Q: How did the inhibition turn out when `O=C1c2ccccc2C(=O)N1CCCn1nnc(-c2ccc(N3CCOCC3)cc2)n1` was run?
A: 3%

Q: With `COc1ccc(C2C(C(=O)c3sc(C)nc3C)=C(O)C(=O)N2CCN2CCOCC2)cc1` (stereo not given) as the molecule, how does the inhibition read?
A: 0%

Q: Which inhibition does the source give for `CC(C)(C)SCCNC(=O)COc1ccccc1` here?
A: 3%

Q: With `COc1cc(NC(=O)CN(c2cc(C)cc(C)c2)S(=O)(=O)c2c(C)noc2C)cc(OC)c1` as the molecule, how does the inhibition read?
A: 0%

Q: With `CCCCN(CC)CCCNC(=O)c1cc2c(=O)n(C)c3ccccc3c2n1C` as the molecule, how does the inhibition read?
A: 0%

Q: Which inhibition does the source give for `CC(=O)c1c(C)nc(C)nc1NC(=O)Cc1ccccc1` here?
A: 0%

Q: Which inhibition does the source give for `CCn1c(Cc2ccccc2)nnc1SCC(=O)Nc1ccc(N2CCOCC2)c(Cl)c1` here?
A: 6%

Q: `O=C(C1CCN(c2nnc(-n3cccc3)s2)CC1)N1CCN(Cc2ccc3c(c2)OCO3)CC1` was tested. Which inhibition did it give?
A: 10%

Q: Which inhibition does the source give for `O=C(CCN1CCOCC1)Nc1cccc(Br)c1` here?
A: 10%

Q: Which inhibition does the source give for `CCOC(=O)Nc1nnc(-c2ccccc2OC)s1` here?
A: 0%

Q: How did the inhibition turn out when `CCN(c1ccccc1)S(=O)(=O)c1ccc(F)cc1C` was run?
A: 1%

Q: How did the inhibition turn out when `O=C(CCSc1nccn1Cc1ccccc1)N1CCOCC1` was run?
A: 0%

Q: `CCc1cc2c(NCCC(=O)O)ncnc2s1` was tested. Which inhibition did it give?
A: 1%

Q: Which inhibition does the source give for `N#CCOc1nc(N2CCOCC2)nc(N2CCOCC2)n1` here?
A: 0%

Q: For `COc1ccccc1Nc1nc2ccccc2[nH]1`, which inhibition is on record?
A: 0%

Q: How did the inhibition turn out when `COc1ccc(-c2cc(C(F)(F)F)n3ncc(C(=O)NCC4CCCO4)c3n2)cc1` (stereo not given) was run?
A: 0%

Q: How did the inhibition turn out when `COc1ccc(C)cc1S(=O)(=O)Nc1cccnc1` was run?
A: 0%

Q: Which inhibition does the source give for `CCc1nccn1S(=O)(=O)c1ccc(C)c(C)c1` here?
A: 0%

Q: With `O=C(c1cc2ccccc2oc1=O)N1CCN(c2ccc(N3CCOCC3)nn2)CC1` as the molecule, how does the inhibition read?
A: 0%

Q: With `CC(=O)c1ccc(NC(=O)c2cc(CC(C)C)on2)cc1` as the molecule, how does the inhibition read?
A: 0%

Q: `Cc1ccc(C)c(OCC(O)CN2C(C)CCCC2C)c1` (stereo not given) was tested. Which inhibition did it give?
A: 0%

Q: With `COc1ccc(C(=O)Nc2ccc(Cl)c(Cl)c2)c(OC)n1` as the molecule, how does the inhibition read?
A: 0%

Q: For `CCc1nn2c(=O)cc(CSc3nc4sc5c(c4c(=O)n3C)CCCC5)nc2s1`, which inhibition is on record?
A: 0%

Q: For `O=C(NCC1CCCO1)C1CC(c2ccc(Cl)c(Cl)c2)=NO1` (stereo not given), which inhibition is on record?
A: 0%

Q: With `Cc1cc(NC(=O)c2cccc(S(=O)(=O)N3CC(c4ccccc4)CC3=O)c2)no1` (stereo not given) as the molecule, how does the inhibition read?
A: 2%

Q: How did the inhibition turn out when `CC(C)[C@H](NC(=O)OC(C)(C)C)c1nnc(SCc2cccc(F)c2)o1` was run?
A: 1%

Q: With `CC1=CCC(C(C)(C)NC(=O)c2ccccc2)C/C1=N\O` (stereo not given) as the molecule, how does the inhibition read?
A: 0%

Q: Which inhibition does the source give for `Cc1cc(C)n(-c2cc(N3CCOCC3)ncn2)n1` here?
A: 1%

Q: For `COc1cc(CC(=O)NCc2ccc3c(c2)OCO3)cc(OC)c1OC`, which inhibition is on record?
A: 1%

Q: How did the inhibition turn out when `CC(OC(=O)CNC(=O)C12CC3CC(CC(C3)C1)C2)C(=O)Nc1ccc(N2CCOCC2)cc1` (stereo not given) was run?
A: 0%

Q: `COc1ccc(C(=O)NCc2nnc(SC)n2C2CCCCC2)cc1` was tested. Which inhibition did it give?
A: 2%

Q: With `CCCSc1nc2c(cnn2-c2ccc(C)cc2)c(=O)[nH]1` as the molecule, how does the inhibition read?
A: 0%

Q: `Cc1c(CCC#N)c(N2CCN(C3CCCCC3)CC2)n2c(nc3ccccc32)c1C#N` was tested. Which inhibition did it give?
A: 3%

Q: How did the inhibition turn out when `CC1=C(C(=O)Nc2ccccc2C)C(c2ccc(C)o2)N2C(=O)CSC2=N1` (stereo not given) was run?
A: 0%

Q: Which inhibition does the source give for `CC(C)c1ccc(-c2nc(N3CCCCC3)[nH]c(=O)c2C#N)cc1` here?
A: 5%

Q: `CCOc1ccc(S(=O)(=O)Nc2ccc(Cl)cn2)c(C)c1C` was tested. Which inhibition did it give?
A: 0%

Q: `CC(C)OCCCNC(=O)c1cc2c(s1)CS(=O)(=O)C2` was tested. Which inhibition did it give?
A: 0%

Q: Which inhibition does the source give for `Cc1cc(C)n(CCCNC(=O)c2ccc3c(c2)NC(=O)CS3)n1` here?
A: 0%
